# Inconclusive results are not listed. Active and inactive are the calls of the source. Rule for the calls, unless noted: active = hit-call score of the fitted dose curve at least 0.9, where 1 is the maximum; inconclusive = response in the unintended direction; inactive = score below 0.9.
# Tests used:
# [1] = VALA_TUBIPS_Antagonist_TubuleLength: VALA Sciences human iPS-derived Endothelial Tubule Formation (TUBIPS) Antagonist Assay (AID 2284313)
# Method in brief: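 Cells grown 3 days with 10 ng/ml VEGF, then exposed to compounds in VEGF medium for another 3 days. After fixation, nuclear stain and CD31 immunofluorescence imaging gave mean total tubule length against 0.1% DMSO; suramin (100 uM) inhibition control.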
# [2] = VALA_MIGHUV2_CellCount: Viability Assessment in the VALA Sciences human Umbilical Vein Endothelial Cell Migration (MIGHUV) Assay, Area of Scratch Wound after Recovery (AID 2284314)
# Method in brief: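 Scratch-wounded HUVEC monolayers received test chemical within 30 min, 6-point concentration response in triplicate, 0.1 % DMSO vehicle. After 24 h wound recovery, fixed cells were Hoechst-stained and nuclei imaged; loss of signal versus DMSO indicates reduced viability.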
# [3] = VALA_MIGHUV2_Bcatenin: VALA Sciences human Umbilical Vein Endothelial Cell Migration (MIGHUV) Assay, Nuclear Translocation of beta-Catenin after Recovery (AID 2284315)
# Method in brief: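 HUVEC (4000 cells/well) scratch-wounded, dosed within 30 min over 6 concentrations in triplicate, recovered 24 h. After fixation, Hoechst and anti-beta-catenin immunofluorescence imaged for nuclear CTNB. Gain of signal versus 0.1% DMSO.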
# [4] = VALA_MIGHUV2_WoundArea: VALA Sciences human Umbilical Vein Endothelial Cell Migration (MIGHUV) Assay, Area of Scratch Wound after Recovery (AID 2284316)
# Method in brief: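 HUVEC seeded at 9000 cells/well, scratched after 24 h; test chemical added within 30 min, 6-point concentration response in triplicate (0.1% DMSO vehicle). After 24 h wound recovery, cells fixed and Hoechst-stained nuclei in wound area imaged; Cytochalasin D reference control.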
# [5] = VALA_TUBIPS_Antagonist_CellCount: Viability Assessment in the VALA Sciences human iPS-derived Endothelial Tubule Formation (TUBIPS) Antagonism Assay (AID 2284335)
# [6] = VALA_MIGHUV1_ScratchOnly_WoundArea: VALA Sciences human Umbilical Vein Endothelial Cell Migration (MIGHUV) Assay, Area of Scratch Wound Inhibited Recovery (AID 2284336)
# Method in brief: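 HUVEC monolayers (9000 cells/well) were scratched after 24 h, dosed within 30 min (six concentrations, triplicate, 0.1% DMSO), allowed 24 h recovery, then fixed. Hoechst-stained nuclei in the wound imaged; cytochalasin D as reference.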
# [7] = VALA_TUBHUV_Agonist_TubuleLength: VALA Sciences human Umbilical Vein Endothelial Tubule Formation (TUBHUV) Agonism Assay (AID 2284337)
# Method in brief: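 HUVEC co-cultured with fibroblasts (1:3) 3 days in 10 ng/ml VEGF, then 3 days with compound plus VEGF; 0.1 % DMSO neutral control. Fixed, nuclear and CD31 stained; tubule length by fluorescence imaging.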
# [8] = VALA_TUBIPS_Agonist_CellCount: Viability Assessment in the VALA Sciences human iPS-derived Endothelial Tubule Formation (TUBIPS) Agonism Assay (AID 2284338)
# TTR (gene 7276) = test: CCTE_GLTED_hTTR_0.5uM: CCTE's human Transthyretin (hTTR) Inhibition Assay, with 0.5uM TTR, Great Lakes Toxicology and Ecology Division (GLTED) Lab (AID 2284320; active = hit-call score of the fitted dose curve at least 0.9, where 1 is the maximum; inactive = score below 0.9)
# Method in brief: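 Cell-free displacement assay in which human TTR at 0.5 uM was incubated with test chemical for 2 h. Displacement of the ANSA probe was read by fluorescence at 380 nm excitation/475 nm emission. Loss of signal was fitted in the positive direction versus DMSO.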
# [9] = IUF_NPC1_cytotoxicity_72hr: Cytotoxicity Assessment at 72 hours in the Leibniz Research Institute for Environmental Medicine (IUF) Neural Progenitor Cell Proliferation Assay (NPC1) (AID 2284332);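 note: rising LDH signal means more cytotoxicity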
# Method in brief: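 Single human fetal cortex neural progenitor spheres (GW 16-19, 0.25-0.35 mm) in EGF/FGF proliferation medium were exposed to compound for 72 h at 37C without renewal. Medium LDH release was read as resorufin fluorescence and fitted as gain-of-signal.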
# [10] = CCTE_Deisenroth_H295R-HTRF_384WELL_ESTRADIOL: CCTE's H295R-HTRF Assay Evaluation of Estradiol Concentration, Deisenroth Lab (AID 2284361; active = hit-call score of the fitted dose curve at least 0.9, where 1 is the maximum; inactive = score below 0.9); conditions: actives raise or lower the signal
# Method in brief: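 H295R cells exposed 48 h to chemicals at 0.001 - 100 uM final (nine points, triplicate); estradiol in conditioned medium measured by HTRF immunoassay, fitted bidirectionally versus DMSO. Viability by CellTiter-Glo on same plates.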
# [11] = CCTE_Deisenroth_H295R-HTRF_384WELL_TESTOSTERONE: CCTE's H295R-HTRF Assay Evaluation of Testosterone Concentration, Deisenroth Lab (AID 2284373; active = hit-call score of the fitted dose curve at least 0.9, where 1 is the maximum; inactive = score below 0.9); conditions: actives raise or lower the signal
# Method in brief: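 Testosterone secreted into medium was quantified by direct HTRF immunoassay after a 48 h treatment of H295R adrenocortical cells (nine concentrations, 0.001–100 uM final). Gain or loss fitted relative to DMSO; CellTiter-Glo viability read on same plates.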
smiles,measurement,setting,value
CC(C)(C)c1cc(O)ccc1O,outcome,[1],inactive
same,AC50,[2],74.3 µM (active)
same,AC50,[3],82.8 µM (active)
same,AC50,[4],73 µM (active)
same,outcome,[5],inactive
same,outcome,[6],inactive
same,AC50,[7],56 µM (active)
same,AC50,[8],50 µM (active)
ClCC(Cl)CCl,outcome,[2],inactive
same,outcome,[4],inactive
same,outcome,[5],inactive
same,outcome,[6],inactive
same,outcome,[7],inactive
same,outcome,[8],inactive
O=C(O)C(F)(F)C(F)(F)C(F)(F)C(F)(F)C(F)(F)C(F)(F)C(F)(F)C(F)(F)C(F)(F)C(F)(F)F,AC50,TTR (gene 7276),1.98 µM (active)
O=C(O)C(F)(F)C(F)(F)C(F)(F)C(F)(F)C(F)(F)C(F)(F)F,AC50,TTR (gene 7276),0.395 µM (active)
COP(=O)(OC)O/C(=C\Cl)c1cc(Cl)c(Cl)cc1Cl,AC50,[9],75.5 µM (active)
CCOP(=S)(OCC)Oc1nc(Cl)c(Cl)cc1Cl,outcome,[9],inactive
Fc1ccc(C2(Cn3cncn3)OC2c2ccccc2Cl)cc1 (configuration not stated),AC50,[10],1.14 µM (active)
same,AC50,[11],1.23 µM (active)
CCC1(c2ccc(N)cc2)CCC(=O)NC1=O (configuration not stated),outcome,[10],inactive
same,outcome,[11],inactive
